3CLpro inhibitor: SARS-CoV 3CLpro protease inhibition; P0C6X7; recombinant SARS-CoV 3CLpro, quenched FRET peptide cleavage; inhibition, % at 6 µM; actives 0.14% (n = 290,000); AID 1706; in the data active = inhibition above about 12%
PrP 5UTR inh: suppresses PrP 5' UTR mRNA reporter expression; cell-based PrP 5' UTR mRNA reporter, plate reader; inhibition, % (test concentration not listed); actives 0.35% (n = 340,000); AID 488862; in the data active = inhibition above about 52%; also: 0 = median of the neutral control wells
SSB-PriA inh: inhibitors of Klebsiella pneumoniae PriA binding to SSB C-terminal tail; actives 0.6% (n = 430,000); inhibition, % at 33 µM; AlphaScreen SSBct-PriA binding, biotinylated peptide; in the data active = inhibition mostly above about 37%, no sharp cut-off; inactive = mostly below about 20%;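 also: plate controls were negative control peptide for no effect and reference peptide for full effect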
PrPC TRFRET: cell surface PrPC inhibition, primary TR-FRET screen. P04156. inhibition, % at 13.8 µM. AID 720596. TR-FRET read-out. actives 0.43% (n = 370,000); in the data active = inhibition above about 24%; also: 0% = median of the test wells and 100% = reference compound wells
BJeLR viability: BJeLR cell viability loss; BJeLR (HRASV12) viability, CellTiter-Glo ATP luminescence, 48 h; inhibition, % (test concentration not listed); actives 0.17% (n = 300,000); AID 1554; in the data active = inhibition above about 50%
An asterisk follows results filed as active; i = inactive; nt = no result shown; + = active, no number. Most compounds without a hit are left out; they make up all but 1.2% or so of the library.

SMILES | 3CLpro inhibitor | PrP 5UTR inh | SSB-PriA inh | PrPC TRFRET | BJeLR viability
CCOc1coc(C(=O)Nc2cccc(C(C)=O)c2)cc1=O | nt | nt | -12.0 | nt | nt
CC1(C)Cc2cccc(OCc3ccc(C(=O)Nc4nc5ccc([N+](=O)[O-])cc5s4)cc3)c2O1 | nt | nt | 1.0 | nt | nt
COc1cc(CNc2ccc(C(=O)O)cc2)cc(Br)c1OCC(=O)NC(C)(C)C | 0.7 | -10.0 | -5.5 | 0.4 | 7.9
COc1ccc(C(=O)Nc2cc(OC)c(Cl)cc2Cl)cc1 | -3.2 | -17.4 | -18.5 | 10.0 | 8.0
CCC(C(=O)Nc1cccc(C(F)(F)F)c1)c1ccccc1 (stereo not given) | 12.9* | -4.7 | -72.3 | 4.0 | -1.4
O=[N+]([O-])c1ccccc1Nc1c2ccccc2nc2ccccc12 | -1.3 | -23.0 | 2.4 | 9.0 | 6.2
COc1cnc(-c2ccccn2)nc1NC(C)C | 5.2 | 5.1 | 95.0* | 22.5 | 3.0
COc1ccc(/C=C/C(=O)c2cc(F)ccc2OC(=O)c2ccccc2)cc1OC | 9.7 | 0.7 | 11.2 | -6.7 | 25.9
COc1cccc2sc(Nc3sc4c(c3C(N)=O)CCCC4)nc12 | nt | nt | 28.0 | nt | nt
CC(C)(C)c1ccc(-c2nnc3sc(-c4cnccn4)nn23)cc1 | nt | nt | 51.0* | nt | nt
O=C(O)CC1S/C(=N\N=C2\CSC(=O)N2)NC1=O (stereo not given) | nt | nt | 64.0* | nt | nt
CCN1CCN(c2cc(N3CCc4ccccc4C3)c([N+](=O)[O-])cc2F)CC1 | nt | nt | 83.2* | nt | nt
CCOc1ccc(NC(=S)NN(C)C(=S)Nc2ccc(OCC)cc2)cc1 | 2.2 | 3.9 | 40.2* | 0.6 | 8.4
O=C1CS/C(=N\N=C2\NC(=O)C(CC(=O)c3ccc(F)cc3)S2)N1 (stereo not given) | nt | nt | 46.0* | nt | nt
NC(=O)[C@@H]1CCCNc2c(I)cc([N+](=O)[O-])cc2C(=O)N[C@@H](Cc2ccccc2)C(=O)N[C@@H](Cc2cnc[nH]2)C(=O)N1 | 3.8 | -21.4 | 40.5* | -25.6 | -1.1
O=C(Nc1nnc(S(=O)(=O)N2CCCCCC2)s1)c1ccccc1 | 5.6 | -18.4 | 101.0* | -2.3 | 7.2
O=[N+]([O-])c1cccnc1Sc1ccc(Cl)cc1 | 3.4 | -60.2 | 52.4* | -14.5 | 2.9
O=C(Nc1ccccc1-c1nc2ccccc2s1)c1cc2ccccc2oc1=O | nt | nt | -4.0 | nt | nt
c1ccc(-c2cc(-c3ccccc3)[n+](-c3ccccc3)c(-c3ccccc3)c2)cc1 | -2.1 | -9.1 | -1.7 | 19.6 | 15.1
O=C(NNC(=S)Nc1ccc(Cl)c(Cl)c1)c1ccccn1 | 1.1 | 11.0 | 91.6* | 10.8 | 4.5
CCOc1ccc(NC(=O)c2csc3c2CCCC3)cc1 | -2.4 | -65.1 | 115.4* | 7.6 | 0.2
CCOc1ccc(NC(=O)c2cc(S(=O)(=O)N3CCOCC3)cs2)cc1 | -7.7 | -2.3 | 3.8 | 1.9 | -1.5
Cc1cc(NC(=O)Cn2cccc(-c3nc(C4CC4)no3)c2=O)no1 | nt | nt | 26.0* | nt | nt
O=C(N/N=C/c1cccc2nccnc12)c1ccncc1 | -3.2 | nt | + | 2.8 | 3.3
Cc1ccc2sc(N(CCCn3ccnc3)C(=O)c3ccco3)nc2c1C | nt | nt | 87.8* | nt | nt
SMILES | 3CLpro inhibitor | PrP 5UTR inh | SSB-PriA inh | PrPC TRFRET | BJeLR viability
C=C1C(=O)[C@@]23[C@H](O)C[C@@H]4C(C)(C)CC[C@H](O)[C@]4(C)[C@@H]2C[C@H](O)[C@@H]1[C@H]3O | -1.1 | -16.9 | -8.4 | 25.3* | -6.6
O=C(Nc1nnc(C2CCCCC2)s1)c1ccccn1 | nt | nt | 70.5* | nt | nt
c1cnc2c(SCc3ccc(-c4nnco4)cc3)cccc2c1 | 2.8 | -40.8 | 74.2* | -11.9 | 5.4
O=[N+]([O-])c1cccc(CNc2ccc3c(c2)CCC3)c1 | 3.2 | -16.9 | 69.2* | 3.7 | -23.5
CSc1ccc(-c2noc(CSc3ccc(-c4ccc(C(C)C)cc4)nn3)n2)cc1 | nt | nt | -17.0 | nt | nt
COc1ccc(C)cc1NS(=O)(=O)c1ccc(NC(=O)CN(c2cc([N+](=O)[O-])ccc2C)S(C)(=O)=O)cc1 | 7.6 | -3.1 | -13.9 | -9.2 | 109.3*
O=C1NCCNC1=CC(=O)c1ccc(Br)cc1 | nt | nt | 3.8 | nt | nt
CCOc1cc(C=NNC(=O)COc2ccc(Cl)cc2)ccc1OS(=O)(=O)c1ccccc1 | nt | nt | -11.2 | nt | nt
O=C(C[C@H](Sc1cccc2cccnc12)c1ccc(OC(F)F)cc1)c1ccco1 | nt | nt | 83.0* | nt | nt
COc1ccc(Br)c(C(=O)NCCn2ccnc2-c2ncccn2)c1 | nt | nt | 91.0* | nt | nt
COc1ccc(C(=O)Nc2nc3c(s2)CCC3C(=O)NCc2ccco2)cc1 (stereo not given) | nt | nt | 1.0 | nt | nt
O=C(Nc1nnc(C2CCC2)s1)c1ccccn1 | nt | nt | 101.8* | nt | nt
CCc1cccc(C)c1NC(=O)Cn1nc(-c2ccccc2)c2sc(N3CCOCC3)nc2c1=O | nt | nt | -9.0 | nt | nt
NS(=O)(=O)c1ccc(Nc2ccc3cc(S(=O)(=O)N4CCCCC4)ccc3n2)cc1 | 6.9 | -10.2 | -15.4 | 17.3 | -5.4
Cc1oc2c(c1C(=O)NCc1cccnc1)C(=O)c1ccccc1C2=O | 4.3 | nt | 1.1 | nt | 75.9*
N=c1c2c(-c3ccccc3)c(-c3ccccc3)n(Cc3ccccc3)c2ncn1CCCn1ccnc1 | -1.8 | -12.4 | 46.2* | -11.2 | 15.3
COc1cnc(-c2ccccn2)nc1N1CCOCC1 | nt | nt | 156.0* | nt | nt
O=C(NCCn1ccnc1-c1ncccn1)c1ccc2c(c1)OCO2 | nt | nt | 93.0* | nt | nt
Cc1nc(NC(=O)c2ccc(N3CCCCC3)nn2)sc1C(=O)N(C)C | nt | nt | 48.0* | nt | nt
COc1cccc(C(=O)NN=c2oc3ccccc3cc2C(N)=O)c1 | nt | nt | 0.9 | nt | nt
Cc1ccc2[nH]c3c(c2c1)CCCC3C(N)=O (stereo not given) | 3.4 | -7.5 | 3.0 | 5.4 | 7.8
CCCC(=O)Nc1[nH]c(=S)c(C#N)c(-c2ccc(OC(=O)CCC)cc2)c1C#N | nt | nt | 97.0* | nt | nt
CN(C)CC1CSCCCN1C(=O)Cc1cccs1 (stereo not given) | nt | nt | -8.0 | nt | nt
CC(NCc1cccc(Cl)c1Cl)C(O)c1ccccc1 (stereo not given) | 3.1 | -17.5 | 116.3* | 2.3 | 6.5
C=CCOc1c(Br)cc(CNc2ccc(NC(=O)C(C)C)c(OC)c2)cc1OC | 3.1 | -19.4 | 42.1* | 7.0 | -6.8
SMILES | 3CLpro inhibitor | PrP 5UTR inh | SSB-PriA inh | PrPC TRFRET | BJeLR viability
COc1cc(OC)cc(C(=O)Oc2ccc(C=NNc3nc4ccccc4s3)cc2OC)c1 | nt | nt | 11.3 | nt | nt
O=C1NC2C(=CC(O)C(O)C2O)c2cc3c(cc21)OCO3 (stereo not given) | nt | 2.6 | -11.8 | 91.2* | nt
CC1CCCCN1CCCNC(=O)c1ccc(Br)cc1 (stereo not given) | -4.6 | -8.3 | -4.3 | -3.9 | -9.0
O=C(O)c1cc(-n2cccn2)ccn1 | nt | nt | 75.0* | nt | nt
COc1ccc(OC)c(S(=O)(=O)NCCn2ccnc2-c2ncccn2)c1 | nt | nt | 91.0* | nt | nt
C(=C\CSc1cccc2cccnc12)/CSc1cccc2cccnc12 | nt | nt | 47.5 | nt | nt
Cc1ccc(S(=O)(=O)N2CCCc3ccc(NC(=O)C(=O)Nc4cc(F)ccc4F)cc32)cc1 | nt | nt | -11.0 | nt | nt
Cc1ccc(-n2ncc(C#N)c2N=CN(C)C)cc1 | nt | nt | -23.6 | nt | nt
O=C(Nc1ccc2c(c1)N(C(=O)c1cccs1)CC2)c1cccc(C(F)(F)F)c1 | nt | nt | -4.0 | nt | nt
CC(C)(C)CC(=O)N1CCC(c2nnc(C3CC3)s2)CC1 | nt | nt | 4.0 | nt | nt
O=C1c2ccccc2-c2nccnc21 | 1.4 | -1.4 | -1.6 | -7.4 | 1.3
O=C(NNc1ccccn1)C(c1ccccc1)c1ccccc1 | -0.8 | -8.7 | -8.5 | -5.4 | 0.1
CCCCOc1ccc(-c2nc(C=Nc3nccs3)c(O)o2)cc1 | nt | nt | -18.2 | nt | nt
CS(=O)(=O)c1ccc(C(=O)Nc2nnc(-c3ccno3)o2)cc1 | nt | nt | -4.0 | nt | nt
COC1=C(Br)C(=O)c2ncccc2C1=O | nt | -11.5 | 40.7* | -34.1 | nt
O=C(Cc1ccc(F)cc1)NC1CCN(C(=O)c2cn(-c3ccc(Cl)cc3)nn2)CC1 | nt | nt | -22.0 | nt | nt
Cc1ccccc1Nc1ccc([N+](=O)[O-])cn1 | -5.7 | -16.5 | -10.8 | -27.2 | 0.4
CSc1ccccc1NC(=O)CC1CCCCN1S(=O)(=O)c1cccs1 (stereo not given) | nt | nt | 24.0 | nt | nt
